Measurements published in PubChem BioAssay (Tox21).
A number with no mark means an inactive call. Calls of active or inactive are those of the source. Calls follow the shape of the dose curve; as a rule, active = well fitted curve in the direction sought with a large enough effect in the repeat runs; inconclusive = weak or mixed curves; inactive = flat fitted curve, though single readings scatter.

Experiment: qHTS assay to test for compound auto fluorescence at 460 nm (blue) in HEK293 cells (AID 720678)
Conditions: blue autofluorescence 405/460 nm; series mostly up to 91.3 µM; fluorescence, % of triamterene: at the top concentration
Text: National Center for Advancing Translational Sciences [NCATS]
NIH Chemical Genomics Center [NCGC]
U.S. Environmental Protection Agency [EPA]
National Institutes of Environmental Health Sciences [NIEHS]
National Toxicology Program [NTP]
U.S. Food and Drug Administration [FDA]
Compound auto fluorescence often interferes with screening of the compound library against various biological targets and signaling pathways. Some of these compounds may have fluorophoric properties. Such properties may interfere with the assay outputs resulting in false positives and/or negatives. To decrease such complications and ensure the compound activities are relevant in terms of biological response, the Tox21 10K compound library was screened for auto fluorescence.
From the fluorophores used as reporter signals in our screening assays, the auto fluorescence equivalencies of compounds against three fluorophores have been evaluated: Triamterene, Fluorescein and Rose Bengal sodium for blue, green and red fluorescence, respectively. The fluorescence intensities were measured using Excitation/Emission wavelengths at 405/460nm, 485/535nm and 540/590nm for blue, green and red labels, respectively. This assay includes the blue fluorescence data.
Tox21 Assay Protocol Summary:
2,000 HEK293 cells in 5 uL of culture medium containing 10% dialyzed FBS per well were dispensed into black wall/clear bottom 1536-well plates using a Multidrop Combi Dispenser (Thermo Scientific). The assay plates were incubated for 4-5 hr at 37C to allow cell attachment to the well bottom, followed by the transfer of 23 nL compound or DMSO vehicle by a pintool work station (Kalypsys, San Diego, CA). After the assay plates were incubated overnight at 37C and 5% CO2, fluorescence intensities in the assay plates were measured by an Envision (PerkinElmer, Shelton, CT) plate reader using three labels for measuring blue, green and red fluorescence at […] 460, 535 and 590nm respectively.
% is scaled to controls: 0 for no effect and ±100 for the full control effect; potency is read from the fitted curve at half-maximal effect; tags tell the direction and shape of the fitted curve or compound fluorescence and quenching.

Row | SMILES | fluorescence, % of triamterene | Potency
1 | CNCC[C@H](Oc1cccc2ccccc12)c1cccs1 | 0.0791% [at 46 µM] | –
2 | CCN=c1cc2oc3cc(NCC)c(C)cc3c(-c3ccccc3C(=O)OCC)c-2cc1C | – | inactive
3 | CCCCCCCCCCCCCCNCCO | -0.0668% [at 46 µM] | –
4 | CN(C)CCOC(c1ccccc1)c1ccccc1 (tested in a mixture with another compound) | -0.301% | –
5 | CCCC(CC)CCCCCCCN (stereo not given) | -0.18% [at 95.7 µM] | –
6 | CCCCC(CC)COC(=O)c1ccc(O)cc1 (stereo not given) | – | inactive
7 | CCCCCCCCCC(=O)N(C)C | 0.0168% [at 95.7 µM] | –
8 | C(=C/c1ccccc1)/c1ccccc1 | -0.0143% [at 95.7 µM] | –
9 | Nc1ccc2cc3ccc(N)cc3nc2c1 | – | 12.6 µM [fluorescent] (active)
10 | CCN(CC)CCSC(=O)C(c1ccccc1)c1ccccc1 | – | inactive
11 | CCN=C1C=CC(=C(c2ccc(N(CC)CC)cc2)c2ccc(N(CC)CC)cc2)c2ccccc21 | -0.0651% | –
12 | CCCCCCOc1ccc(O)cc1 | 0.024% | –
13 | CCN(CC)c1ccc(N)cc1 | -0.238% [at 95.7 µM] | –
14 | CN(C)CCCN1c2ccccc2CCc2ccccc21 | – | inactive
15 | CC(C)c1ccc(O)c(C(C)C)c1 | 0.0249% | –
16 | CC1(C)C(=O)N(Br)C(=O)N1Br | -0.024% | –
17 | C[n+]1c2cc(N)ccc2cc2ccc(N)cc21 (tested in a mixture with another compound) | – | 12.6 µM [fluorescent] (active)
18 | CCOC(=O)[C@@](C)(N)Cc1ccc(O)c(O)c1 | 0.197% [at 18.6 µM] | –
19 | COc1ccc2sc(C(=O)Nc3nnn[nH]3)c(OC(C)C)c2c1 | -0.0009% | –
20 | CCN(CC)CCOC(=O)C1(C2CCCCC2)CCCCC1 | 0.105% [at 46 µM] | –

Row | SMILES | fluorescence, % of triamterene | Potency
21 | CSc1c(Cl)c(Cl)c(Cl)c(Cl)c1Cl | 0.0732% | –
22 | O=C(NO)c1ccccc1 | -0.344% | –
23 | CC1=C(/C=C/C(C)=C/C=C/C(C)=C\C=O)C(C)(C)CCC1 | 1.06% | –
24 | O=C(Nc1ccc(Cl)c(Cl)c1)c1cc(Cl)cc(Cl)c1O | 2.5% | –
25 | NC1(c2ccc(-c3nc4ccn5c(=O)[nH]nc5c4cc3-c3ccccc3)cc2)CCC1 | 2.45% [at 46 µM] | –
26 | C=CC(=O)OCCOCC(CC)(COCCOC(=O)C=C)COCCOC(=O)C=C | 0.0276% [at 95.7 µM] | –
27 | Oc1ccc(-c2ccc(O)cc2)cc1 | 0.0391% | –
28 | Cc1oc(-c2ccccc2)nc1CCOc1ccc(C[C@H](Nc2ccccc2C(=O)c2ccccc2)C(=O)O)cc1 | -0.272% | –
29 | CC(C)(c1cc(Br)c(OCCO)c(Br)c1)c1cc(Br)c(OCCO)c(Br)c1 | 0.0588% | –
30 | Cc1c(C(=O)O)cccc1[N+](=O)[O-] | -0.234% [at 95.7 µM] | –
31 | Cc1c(-c2ccc(O)cc2)n(Cc2ccc(OCCN3CCCCCC3)cc2)c2ccc(O)cc12 | 0.185% [at 46 µM] | –
32 | COC(=O)C1=C(C)NC(C)=C(C(=O)OCCCN2CCC(c3ccccc3)(c3ccccc3)CC2)C1c1cccc([N+](=O)[O-])c1 (stereo not given) | -0.0892% [at 46 µM] | –
33 | COc1ccccc1OCCNCC(O)COc1cccc2[nH]c3ccccc3c12 (stereo not given) | 0.001% [at 46 µM] | –
34 | CCC(=O)OCCc1ccccc1 | -0.232% | –
35 | CN1[C@@H]2CC[C@H]1CC(OC(=O)C(CO)c1ccccc1)C2 (stereo not given in full) | – | inactive
36 | S=P(N1CC1)(N1CC1)N1CC1 | – | inactive
37 | O=C(Nc1ccc(Cl)cc1)Nc1ccc(Cl)c(C(F)(F)F)c1 | -0.183% [at 46 µM] | –
38 | Cc1cccc(C)c1NC(=O)CN1CCN(CCCC(c2ccc(F)cc2)c2ccc(F)cc2)CC1 | 0.0374% [at 18.6 µM] | –
39 | CC(C)(C)c1cc(/C=C2\SC(=N)NC2=O)cc(C(C)(C)C)c1O | 0.477% | –
40 | CC(C)OC(=O)c1cc(C(=O)OC(C)C)cc([N+](=O)[O-])c1 | -0.285% [at 95.7 µM] | –
